Measurements taken from PubChem BioAssay.
“And” between values parts separate entries of the source, which are not always exact repeats. Equal entries are not always repeated.

Assay: binders of probe aFST on microarray, primary screen, stem cell growth factor project, biochemical, small-molecule microarray, fluorescence 635/667 (AID 1086);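 also: score merges 667 nm fluorescence with signal-to-noise of each printed compound spot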
Details: higher = more signal
With `C=CCN(CCCC)C(=O)C1N(c2ccc(CCO)cc2)C(=O)C2C(C(=O)O)C3C=CC21O3` (stereo not given) the composite z-score was -0.951 and -1.03. In the case of `COC(=O)C1=C(C)N(Cc2ccccc2)C2=C3C(=O)N(c4ccccc4)C(=O)[C@@H]3[C@@](O)(C(=O)OC)C(=O)N2[C@@H]1c1ccccc1`, the composite z-score is reported as 0.366 and 0.346. For `CCC[C@@H]1C[C@@]1(CCC)[C@@H](NC(=O)c1ccc(-c2ccccc2)cc1)c1cccc(Cl)c1`, the composite z-score was 1.96 and 0.48. With `C=CCN(C(=O)C(c1cccs1)N(C(=O)/C=C\C(=O)O)c1ccc(CCO)cc1)C(C)(C)C` (stereo not given) the composite z-score was -0.23 and -0.706. For `C=CCN(Cc1ccccc1)C(=O)C1N(CCCCCCO)C(=O)C2C(C(=O)O)C3C=CC21O3` (stereo not given), the composite z-score was -0.841 and -0.708. Molecule `COc1ccc(COC(=O)NN=C2C[C@@H](O)[C@@H](O)[C@@H]3[C@@H]4C(=O)N(C(C)(C)C)C(=O)[C@@H]4CC[C@H]23)cc1` has a composite z-score of 0.0715. With `O=C1NC(=O)C2C1C=CC(C(O)c1ccc([N+](=O)[O-])cc1)N2Nc1ccc(Cl)cc1Cl` (stereo not given) the composite z-score was 0.848 and 1.54. With `COC(=O)C1=C(C)N(Cc2ccccc2)C2=C3C(=O)CCC[C@@H]3[C@@](O)(C(=O)OC)C(=O)N2[C@@H]1c1ccccc1` the composite z-score was 0.325 and 0.107. For `C[N+](C)(C)CCCCNC(=O)[C@H]1C[C@H]2C(=O)N[C@@H](CCCC[N+](C)(C)C)C(=O)N2[C@H]1c1cccc(OCCO)c1`, the composite z-score was 0.613 and 0.743. With `C=CCN(CCCCC)C(=O)C1N(c2ccc(CCO)cc2)C(=O)C2C(C(=O)O)C3C=CC21O3` (stereo not given) the composite z-score was -0.623 and -0.681. `CC(C)C(=O)N[C@@H]1CCCN1C(=O)C=Cc1ccccc1` gave a composite z-score of 0.125. With `C[C@@H](ON=C1[C@H]2CCn3c(=O)n(-c4ccccc4)c(=O)n3[C@H]2[C@H](O)[C@@H]2O[C@H]12)c1cn([C@H](CO)Cc2ccccc2)nn1` the composite z-score was 0.0701. For `C=CCN1C(=O)[C@]2(O[C@H](CCn3cc(CCO)nn3)[C@@H]([Si](C)(C)c3ccc(OC)cc3)[C@@H]2C)c2cc(N3C(=O)c4cccc5cccc3c45)ccc21`, the composite z-score was 0.115 and -0.305. In the case of `COC(=O)[C@@]1(Cc2ccc(F)cc2)[C@H]2c3cc(C(=O)N4CCCC4)n(Cc4c(CO)[nH]cc(C)c4=O)c3C[C@H]2CN1C(=O)c1ccccc1`, the composite z-score is reported as 1.54 and 0.659. In the case of `C=CCN(CCCCC)C(=O)C1N(c2c(Cl)cccc2CO)C(=O)C2C(C(=O)O)C3C=CC21O3` (stereo not given), the composite z-score is reported as -0.898 and -1.06. For `C=CCN(C(=O)C1N(c2c(Cl)cccc2CO)C(=O)C2C(C(=O)O)C3C=CC21O3)C(C)(C)C` (stereo not given), the composite z-score was -0.347 and -0.422. With `COC(=O)[C@@]1(Cc2ccc(OC)cc2)[C@H]2c3cc(C(=O)N(C)C)n(Cc4ccc(O)c(OC)c4)c3C[C@H]2CN1C(=O)c1ccccc1` the composite z-score was 0.808 and 1.15. With `C=CCN(C(=O)C1N(C(C)(C)CO)C(=O)C2C(C(=O)O)C3C=CC21O3)c1ccc(OC)cc1` (stereo not given) the composite z-score was -0.898 and -1.25. With `C[N+](C)(C)CCCCNC(=O)[C@@H]1C[C@@H]2C(=O)N[C@@H](CCCC[N+](C)(C)C)C(=O)N2[C@@H]1c1cccc(OCCO)c1` the composite z-score was 0.311 and 0.464. With `CCCC[C@@H]1CN2[C@@H](CC[C@@H](C)[C@@H]2c2ccc(Br)cc2)C(=O)O1` the composite z-score was 0.0218 and 0.0109. For `CCN1C(=O)[C@H]2[C@H]3[C@H](O)[C@H](O)CC(=NOC)[C@@H]3CC[C@H]2C1=O`, the composite z-score was -0.221. In the case of `C=C[C@H](OC)[C@@H](O)c1ccc(OCCO)cc1`, the composite z-score is reported as -1.29 and -0.821. In the case of `COC(=O)C1=C(C)N(Cc2ccccc2)[C@]23O[C@](C(=O)OC)(C(=O)N2[C@@H]1c1ccccc1)[C@@H](c1ccccc1)[C@@H]3C(=O)c1ccccc1`, the composite z-score is reported as 0.398 and 0.155. In the case of `CCOC(=O)[C@@H]1CC=C2CC1C(=O)N1CCC[C@@H]1[C@H]2O[Si](C)(C)C(C)(C)C` (stereo not given in full), the composite z-score is reported as -0.0907 and -1.25. With `CCOC(=O)[C@@H]1CC2O[C@]23C[C@@H]1C(=O)N1CCC[C@@H]1[C@H]3O[Si](C)(C)C(C)(C)C` (stereo not given in full) the composite z-score was -0.378 and 0.223. With `Cc1ccc(S(=O)(=O)OC[C@@H]2CN3[C@@H](CC[C@@H](C)[C@@H]3c3ccc(Br)cc3)C(=O)O2)cc1` the composite z-score was 0.447 and 0.166. In the case of `COC(=O)C1=C(C)N(Cc2ccccc2)[C@]23O[C@](C(=O)OC)(C(=O)N2[C@@H]1c1ccccc1)[C@H]1C(=O)N(c2ccccc2)C(=O)[C@H]13`, the composite z-score is reported as 0.0931 and 0.64. For `CCOC(=O)c1ccc(NC(=O)O[C@H]2[C@H](OC(=O)Nc3ccccc3)[C@H](OC(=O)Nc3ccccc3)[C@@H](OC)O[C@@H]2CO)cc1`, the composite z-score was 1.18 and 0.937. In the case of `C[N+](C)(C)CCCCCCNC(=O)[C@H]1C[C@H]2C(=O)N[C@@H](CCCC[N+](C)(C)C)C(=O)N2[C@H]1c1ccc(O)cc1`, the composite z-score is reported as -0.15 and -0.508. With `Cc1ccc(S(=O)(=O)N[C@@H]2COC(=O)CC=C[C@@H](C)[C@@H]3C=C[C@H](O)[C@@H](COC(=O)CC=C[C@H]2C)O3)cc1` the composite z-score was 0.101 and 0.0406. With `CCCNC(=O)OC[C@H]1O[C@H](CCON=C(C)CCC(=O)OC[C@H]2O[C@H](C#Cc3ccccc3)C=C[C@@H]2Oc2ccc(C)cc2)C=C[C@@H]1Oc1ccc(OC)cc1` the composite z-score was -0.244. With `C=CCN(CCCC)C(=O)C1N(C(C)(C)CO)C(=O)C2C(C(=O)O)C3C=CC21O3` (stereo not given) the composite z-score was -1.12 and -0.587. For `C=C[C@@H](C)[C@H](O)c1ccc(O)c2ccccc12`, the composite z-score was -0.938 and -1.14. With `C=CCN(Cc1ccccc1)C(=O)C1N(C(C)(C)CO)C(=O)C2C(C(=O)O)C3C=CC21O3` (stereo not given) the composite z-score was -0.847 and -1.28. For `C=CC[C@H](O)c1ccc(OCCO)cc1`, the composite z-score was -0.396 and -0.905. For `C=CCN(C(=O)C(c1cccs1)N(C(=O)/C=C\C(=O)O)c1ccc(CCO)cc1)c1ccc(OC)cc1` (stereo not given), the composite z-score was -0.889 and -1.13. With `C=CC[C@@H](O)c1ccc(OCCO)cc1` the composite z-score was -0.871 and -1.16. For `C=CCN(C(=O)C1N(CCCCCCO)C(=O)C2C(C(=O)O)C3C=CC21O3)c1ccc(OC)cc1` (stereo not given), the composite z-score was -0.718 and -0.496. In the case of `COC(=O)C1=C(C)N(Cc2ccccc2)C2=C(C(=O)c3ccccc3)[C@H](c3ccccc3)[C@@](O)(C(=O)OC)C(=O)N2[C@@H]1c1ccccc1`, the composite z-score is reported as 0.128 and 0.0478. For `Cc1ccc(S(=O)(=O)N[C@H]2COC(=O)[C@@H](C)COC(=O)[C@H](C)NC(=O)CC=C[C@H]2C)cc1`, the composite z-score was -0.154.
